# Assay outcomes: PubChem, National Center for Advancing Translational Sciences (NCATS)
# Shown are actives, neighbours in structure and some others; about 8% of the full set was active somewhere.
# HT1080 IDH1KD tx: qHTS for induction of synthetic lethality in tumor cells producing 2HG: qHTS for the HT-1080-IDH1KD cell line. Potency, µM (highest dose often 46.1 µM), usual class: cytotoxic. actives 2% (n = 360,000). HT-1080 IDH1 knockdown viability, ATP luminescence, 48 h
#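 Using the IDH1-knockdown HT-1080 line run in the same batch and compound series as the NT line, viability after 48 h at 37 °C was determined by CellTiter-Glo luminescence and expressed as % activity.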
# MCF10A rereplic: A quantitative high throughput screen for small molecules that induce DNA re-replication in MCF 10a normal breast cells. MCF 10A DNA re-replication, Hoechst nuclear intensity, 48 h. Potency, µM (titrated, usually from 46.1 µM), most hits filed as activators. actives 2.9% (n = 350,000). AID 624296, 2012; further: nearly all actives have a fitted effect of over 50% in size
# KB-V1 cytotox: qHTS assay for MDR1-selective chemotherapeutics: Primary screen using the drug-selected MDR subline cells KB-V1 | KB-V1 MDR cells viability, CellTiter-Glo, 72 h | Potency, µM (titrated, usually from 46.1 µM), actives largely listed as cytotoxic | actives 3.4% (n = 400,000) | AID 1347076, 2019; further: nearly all actives have a fitted effect of over 60% in size
#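 In this primary screen, KB-V1 cells overexpressing P-gp are incubated with library compounds (lowest to highest concentration) for 72 h at 37 degrees C before a luminescent ATP viability read.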
# KB-3-1 cytotox: qHTS assay for MDR1-selective chemotherapeutics: Primary screen using the parental adenocarcinoma cell KB-3-1 | actives 1.4% (n = 400,000) | Potency, µM (highest dose often 46.1 µM), actives largely listed as cytotoxic | KB-3-1 viability, CellTiter-Glo ATP luminescence, 72 h; further: nearly all actives have a fitted effect of over 60% in size
#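 Multi-concentration cytotoxicity screen in KB-3-1 cells grown in DMEM lacking phenol red with 10% FBS. After 72 h at 37 °C with compound, ATP-dependent luminescence was recorded.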
# SW480 rerep: A quantitative high throughput screen for small molecules that induce DNA re-replication in SW480 colon adenocarcinoma cells; SW480 DNA re-replication, Hoechst DNA content imaging, 48 h; Potency, µM (doses to about 46.1 µM), usual class: activators; actives 1.8% (n = 340,000); further: nearly all actives have a fitted effect of over 55% in size
#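 DNA re-replication was detected as more nuclei of elevated Hoechst intensity after 48 hr exposure to compound (23 nL pinned per well of 250 cells).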
# HT1080NT lethal: qHTS for induction of synthetic lethality in tumor cells producing 2HG: qHTS for the HT-1080-NT fibrosarcoma cell line; HT-1080-NT fibrosarcoma viability, CellTiter-Glo ATP luminescence, 48 h; Potency, µM (series often up to 46.1 µM), usual class: cytotoxic; actives 1.6% (n = 360,000);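 further: NT is the 2HG producing partner of a matched IDH1 knockdown line; nearly all actives have a fitted effect of over 55% in size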
#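 Read-out is CellTiter-Glo luminescence after 10 minutes at room temperature, following 48 hours' compound treatment of HT-1080-NT cells (750 cells/well, RPMI, 5% FBS, 37 degrees C).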
# A number is an active result; n = inactive; u = inconclusive; x = no result shown. The call rests on the fitted dose curve; in most records, active means well fitted curve in the direction sought with a large enough effect; inconclusive means small, poorly fitted or top-dose-only effect, or another doubt; inactive means no such curve, though single readings can be large; an effect the other way counts as inactive or inconclusive.
SMILES,HT1080 IDH1KD tx,MCF10A rereplic,KB-V1 cytotox,KB-3-1 cytotox,SW480 rerep,HT1080NT lethal
CCOC(=O)c1sc(NC(=O)C(CC)OC(=O)c2ccco2)nc1C (configuration not stated),n,n,n,n,n,n
COc1cc(NC(=O)Nc2nc(C(N)C(C)C)cs2)cc(OC)c1OC (configuration not stated),u,x,n,n,x,16µM
Cc1cc(C(=O)COc2ccccc2[N+](=O)[O-])c(C)n1C1CC1,n,n,u,n,n,n
Cn1cc([N+](=O)[O-])c(C(=O)Nc2ccc(-c3nc4ccccc4o3)cc2)n1,u,3.7µM,12µM,18µM,u,u
O=C(NC1CCS(=O)(=O)C1)c1ccc(Br)s1 (configuration not stated),n,n,n,n,n,n
Cc1ccc(C2=NOC(=O)/C2=C\C=C\c2ccccc2)cc1,13µM,5.17µM,u,u,u,9.2µM
Cc1ccc(C(=O)Nc2cc3c(cc2Cl)OCCCO3)cc1,n,n,n,n,n,n
COc1ccc(NC(=O)C2CCCNC2=O)cc1 (configuration not stated),n,n,u,n,n,n
Cc1ccc(-c2nnc(CSc3nnc(COc4ccccc4)n3-c3ccccc3)o2)cc1,u,12µM,n,n,n,n
CCc1c(C(=O)NC2CCCCC2)[nH]c(C)c1C(C)=O,n,n,18.4µM,n,n,n
COc1ccc([C@H]2CN(c3ccccc3)C(=O)[C@@H]2CC(=O)Nc2ccccc2)cc1,n,x,u,n,x,n
CCOCc1cnc(C)nc1NCC(=O)c1c(C)[nH]c2ccccc12,n,n,n,23µM,n,n
O=C(NCc1ccccc1Cl)c1cccc(NC(=O)c2ccccc2)c1,n,n,u,n,n,n
O=C1C(CCC(O)c2ccc(F)cc2)C(c2ccc(O)cc2)N1c1ccc(F)cc1 (configuration not stated),x,n,x,x,n,x
CC(=O)N(Cc1ccc(Br)cc1)c1cccc(C)c1C,u,u,n,n,u,u
Nn1c(SCC(=O)Nc2ccc3c(c2)OCO3)nnc1-c1ccccc1,n,n,u,n,n,n
CC(NC(=O)Cn1c(NCCO)nc2ccccc21)c1ccccc1 (configuration not stated),n,n,n,n,n,n
CCOC(=O)c1c(NC(=O)c2cccc(N3C(=O)CCC3=O)c2)sc2c1CCN(CC)C2,n,n,n,n,n,n
Cc1ccccc1C(=O)N1CCC(C(=O)Nc2ccccc2N2CCCC2)CC1,n,n,n,n,u,n
CCOC(=O)N1CCN(CC(=O)N2c3ccccc3Sc3ccccc32)CC1,n,n,n,n,n,n
COc1cc2oc(=O)cc(-c3ccc(-c4ccc(OC(F)(F)F)cc4)cc3)c2c(OC)c1OC,n,u,n,n,n,n
CCc1ccc2[nH]c(=O)c(CN(Cc3ccccc3OC)Cc3nnnn3Cc3ccco3)cc2c1,u,u,u,21µM,u,u
Cc1nnc2ccc(-c3cccc(NS(=O)(=O)c4cc(F)ccc4F)c3)nn12,n,u,n,u,n,n
CN1CCN(c2ccc(CNC(=O)C3Cc4c(-c5ccccc5Oc5ccccc5)ccnc4O3)cc2)CC1 (configuration not stated),21µM,x,n,n,x,u
COc1ccc(/C=C/CN2CCC(CO)(Cc3ccccc3Cl)CC2)cc1,23µM,u,u,u,u,23µM
SMILES,HT1080 IDH1KD tx,MCF10A rereplic,KB-V1 cytotox,KB-3-1 cytotox,SW480 rerep,HT1080NT lethal
Cc1nc2ccccc2n1CC(=O)OCC(=O)Nc1ccc2c(c1)OCCO2,n,n,n,n,n,n
CSc1nc(C)c2c(n1)N(c1ccc(C(C)C)cc1)CC2,n,n,8.2µM,n,n,n
Cn1c(SCC(=O)NC(C)(C)C)nnc1-c1ccc(C(C)(C)C)cc1,n,n,21µM,n,n,n
COc1ccc(C2CC(c3cccs3)=NN2C(=O)CSc2nncn2C)cc1OC (configuration not stated),n,4.61µM,u,n,n,n
CCn1c(CNc2ccc(OC)cc2)nnc1SCC(=O)Nc1ccc(F)cc1,n,n,20.6µM,n,n,n
O=C(CCNC(=O)c1ccccc1Cl)Nc1nc2ccccc2[nH]1,n,n,n,n,n,n
OCCNCc1cc(Br)ccc1OCc1ccccc1,n,n,15µM,n,n,n
COc1cccc(NC(=O)CN(C)C(=O)c2cccc(S(=O)(=O)Nc3ccccc3OC)c2)c1,n,n,n,n,n,n
COc1cc(OC)c2c(-c3cccc(-c4cccc(C)c4)c3)cc(=O)oc2c1,5.8µM,u,n,n,u,u
O=C(NC(=S)N1CCCCC1)C12CC3CC(CC(C3)C1)C2,n,n,n,n,n,n
Cc1ccc(C(=O)N2CCCCC2)cc1NC1=C(Cl)C(=O)N(Cc2ccccc2)C1=O,u,8.2µM,n,u,u,u
COc1ccccc1NC(=O)Cn1cnc2c(cnn2-c2ccc(C)c(C)c2)c1=O,n,n,13µM,n,n,n
CCN(C(=O)c1cccs1)c1nnc(-c2ccncc2)s1,n,n,18µM,n,n,u
CCCCS(=O)(=O)NC1=NCN(CCOC(=O)c2ccccc2)CN1,n,n,n,n,n,n
COc1ccc(N/C=C/C(=O)c2ccccc2)cc1,n,n,n,n,n,n
COc1ccc2c(c1)-c1nc(NC(=O)c3ccco3)sc1CC2,n,u,13µM,n,n,n
CC(=O)Oc1c(S(=O)(=O)c2ccc(C)cc2)c(C)nn1C(C)(C)C,n,u,u,u,u,n
O=C(NCCS(=O)(=O)N1CCN(c2ccccc2F)CC1)c1c(F)cccc1F,n,n,u,u,n,n
Oc1ccc(CCc2n[nH]c(=S)n2-c2ccc(F)cc2)cc1,n,u,u,n,n,n
O=c1c2ccccc2c(-c2ccc(O)cc2)nn1-c1cccc(C(F)(F)F)c1,20.6µM,u,13µM,u,u,u
